Assay results: paper PMC5540273 (PLoS ONE, 2017)
Several values for one entry are separate records, joined by “and”; a condition that tells them apart may be missing. Equal entries are not always repeated. Where two headings read alike, the source gives them in different places.

Legend:
CDK4 = conditions: n = 1
CDK5 = conditions: concentration: 1 μM, replicates: in singlicate; n = 1
CDK7 = conditions: n = 1
CDK8 = conditions: concentration: 1 μM, replicates: in singlicate; n = 1
CDK9 = conditions: n = 1
CDKL1 = conditions: concentration: 1 μM, replicates: in singlicate; n = 1
CDKL2 = conditions: n = 1
CDKL3 = conditions: concentration: 1 μM, replicates: in singlicate; n = 1
CDKL5 = conditions: concentration: 1 μM, replicates: in singlicate; n = 1
CHEK1 = conditions: n = 1
[1] = concentration: 1 μM, replicates: in singlicate
[2] = concentration: 1 μM,replicates: in singlicate, 1 µM
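Also: KINOMEscan kinase panel screen.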

| SMILES | %Inh (CDK4; [1]) [%] | %Inh (CDK5) [%] | %Inh (CDK7; [1]) [%] | %Inh (CDK8) [%] | %Inh (CDK9; [1]) [%] | %Inh (CDKL1) [%] | %Inh (CDKL2; [1]) [%] | %Inh (CDKL3) [%] | %Inh (CDKL5) [%] | %Inh (CHEK1; [1]) [%] | %Inh (CDK4; [2]) | %Inh (CDK7; [2]) | %Inh (CDK9; [2]) | %Inh (CDKL2; [2]) | %Inh (CHEK1; [2]) |
| --- | --- | --- | --- | --- | --- | --- | --- | --- | --- | --- | --- | --- | --- | --- | --- |
| Fc1cc(Cl)ccc1Nc1ccnc2cc(I)ccc12 [GW551191] | 23 | 0 | 0 | 7 | 0 | 0 | 21 | 0 | 3 | 0 |  |  |  |  |  |
| CSc1nn2c(=O)cc(N3CCOCC3)nc2n1Cc1cccc(C(F)(F)F)c1C [GSK2363608] |  | 0 |  | 0 |  | 0 |  | 0 | 0 |  | 15% and 0% | 7% and 0% | 7% and 0% | 17% and 30% | 4% and 11% |
| Cc1ccccc1-n1cnc2c(N)ncnc21 [SKF-97510] | 0 | 0 | 0 | 0 | 0 | 14 | 0 | 39 | 0 | 5 |  |  |  |  |  |
| Cn1cncc1-c1ccc2ncnc(Nc3ccc(OCc4ccccc4)cc3)c2c1 [GW320571] | 0 | 3 | 0 | 29 | 0 | 0 | 19 | 0 | 0 | 15 |  |  |  |  |  |
| Cc1cccc(-c2nc(Nc3ccncc3)c3ccccc3n2)n1 [GW855857] | 0 | 0 | 0 | 65 | 0 | 47 | 10 | 0 | 0 | 0 |  |  |  |  |  |
| O=C1NC(=O)C(N2CCc3ccccc32)=C1c1ccccc1Cl [SB-373598] | 27 | 0 | 29 | 25 | 8 | 18 | 23 | 4 | 0 | 2 |  |  |  |  |  |
| O=S(=O)(c1ccc(-c2ccnc3[nH]ccc23)cc1)N1CCCC1 [GSK846226] | 0 | 0 | 2 | 0 | 0 | 7 | 5 | 0 | 4 | 0 |  |  |  |  |  |
| O=C(Nc1ccc2c(c1)OCO2)NC1CCN(c2ccnc(Nc3ccc(F)cc3)n2)C1 (stereo not drawn) [GSK1379724] | 0 | 0 | 0 | 33 | 0 | 0 | 49 | 0 | 3 | 0 |  |  |  |  |  |
| COc1ccc(CNC(=O)NC2CCN(c3ccnc(Nc4cc(OC)c(OC)c(OC)c4)n3)C2)cc1 (stereo not drawn) [GSK1379748] | 36 | 0 | 0 | 51 | 0 | 15 | 20 | 0 | 0 | 0 |  |  |  |  |  |
| Fc1cccc(COc2nnc(-c3ccc4c(c3)CCO4)o2)c1 | 0 | 0 | 9 | 19 | 0 | 0 | 9 | 9 | 0 | 0 |  |  |  |  |  |
| CN1C(=O)C(Nc2ccc(Cl)c(C(=O)O)c2)=C(c2ccc(Cl)cc2)C1=O [SB-404290] | 47 | 0 | 0 | 0 | 0 | 1 | 13 | 0 | 16 | 0 |  |  |  |  |  |
| Cc1cccc(-c2nc(Nc3ccc4[nH]ncc4c3)c3ccccc3n2)n1 [GW857175] | 0 | 3 | 8 | 0 | 0 | 0 | 7 | 4 | 18 | 4 |  |  |  |  |  |
| CS(=O)(=O)c1ccc(-c2c(-c3ncn[nH]3)sc(N3CCOCC3)c2C#N)cc1 | 1 | 38 | 31 | 18 | 6 | 22 | 7 | 13 | 0 | 0 |  |  |  |  |  |
| Cc1cccc(-c2cc(Nc3ccncc3)c3ccccc3n2)n1 [GSK223675] | 0 | 0 | 0 | 0 | 4 | 0 | 5 | 0 | 1 | 0 |  |  |  |  |  |
| Cc1cc(N2Cc3ccccc3C2)nc(Nc2ccc(S(=O)(=O)N3CCOCC3)cc2)n1.Cl [GSK1669917] | 0 | 0 | 0 | 33 | 0 | 0 | 0 | 0 | 6 | 0 |  |  |  |  |  |
| COc1cc2ncn(-c3cc(OCC4CCCO4)c(C(N)=O)s3)c2cc1OC (stereo not drawn) [GSK204607] | 13 | 0 | 4 | 32 | 0 | 11 | 1 | 0 | 0 | 0 |  |  |  |  |  |
| CC(=O)Nc1nc2cnc(Nc3cc(NC(=O)c4cccc(CCC#N)c4)ccc3C)nc2s1 | 2 | 12 | 39 | 5 | 0 | 0 | 29 | 0 | 4 | 0 |  |  |  |  |  |
| O=C(Nc1n[nH]c2nc(-c3nccs3)c(Br)cc12)C1CC1 [SB-742251] | 44 | 0 | 12 | 25 | 0 | 24 | 92.3 | 0 | 0 | 0 |  |  |  |  |  |
